PubChem BioAssay (Tox21)
Inconclusive results are not listed. Calls of active or inactive are those of the source. Unless noted, the call rests on the fitted dose curve; in most records, active means well fitted curve in the direction sought with a large enough effect in the repeat runs; inconclusive means weak or mixed curves; inactive means no such curve, though single readings can be large; an effect the other way counts as inactive or inconclusive.

Experiments:
[1] = qHTS assay for small molecule agonists of the p53 signaling pathway (AID 651631; calls by dose curve; further: nearly all actives have a fitted effect of over 15% in size)
In short: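 Beta-lactamase reporter activity under p53 response elements was quantified in HCT-116 cells by FRET fluorescence, following 16 h incubation with test compounds at 37 °C and 2 h substrate development at room temperature.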

[2] = qHTS assay for small molecules that induce genotoxicity in human embryonic kidney cells expressing luciferase-tagged ATAD5 (AID 651632); further: nearly all actives have a fitted effect of over 15% in size
In short: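 Luminescent reporter readout, HEK293T ATAD5-luc line: 16 hr drug exposure (37C, 5% CO2) followed by Amplite, 30 min RT.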

[3] = qHTS assay for small molecule agonists of the p53 signaling pathway - cell viability (AID 651633; calls by dose curve;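 further: p53RE-bla HCT reporter cells with a stable beta-lactamase p53 reporter; series mostly up to about 83 µM; nearly all actives have a fitted effect of over 30% in size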)
In short: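 p53RE-bla cells were treated with compound for 16 hours at 37 C. Cytotoxicity was then measured as CellTiter-Glo luminescence after 30 min at room temperature.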

[4] = qHTS assay for small molecules that induce genotoxicity in human embryonic kidney cells expressing luciferase-tagged ATAD5 - cell viability (AID 651634; calls by dose curve; further: nearly all actives have a fitted effect of over 25% in size)
In short: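 Viability read: CellTiter-Fluor fluorescence, 30 min at 37C. Cells: HEK293T, luciferase-tagged ATAD5. Exposure: 15.5 hr, 37C, 5% CO2, compound or DMSO vehicle.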

[5] = qHTS assay for small molecule disruptors of the mitochondrial membrane potential - cell viability (AID 720634; calls by dose curve;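 further: human HepG2 liver cancer cells; series mostly up to about 83 µM; nearly all actives have a fitted effect of over 20% in size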)
In short: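 HepG2, 1 hr compound, 37 C. ATP luminescence via CellTiter-Glo, 30 min RT, same well as m-MPI.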

[6] = qHTS assay to test for compound auto fluorescence at 590 nm (red) in HepG2 cells (AID 720674)
In short: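 Fluorescence at 590 nm emission following 540 nm excitation was recorded from HepG2 wells one hour after compound transfer, with DMSO-only wells as vehicle and Rose Bengal sodium equivalency as the scale.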

[7] = qHTS assay to test for compound auto fluorescence at 535 nm (green) in HepG2 cells (AID 720675)
[8] = qHTS assay to test for compound auto fluorescence at 460 nm (blue) in HEK293 cells (AID 720678)
In short: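 HEK293 cells (2,000/well, medium with 10% dialyzed FBS) attached 4-5 hr, then exposed to compound overnight at 37C, 5% CO2. Blue fluorescence read at 405/460 nm, with triamterene as reference fluorophore.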

[9] = qHTS assay to test for compound auto fluorescence at 590 nm (red) in HEK293 cells (AID 720679)
In short: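 HEK293 cells (2,000/well, 10% dialyzed FBS) attached 4-5 hr, then dosed with compound or DMSO and incubated overnight at 37C, 5% CO2. Red fluorescence read at 540/590 nm, Rose Bengal sodium as reference fluorophore.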

[10] = qHTS assay to test for compound auto fluorescence at 535 nm (green) in HEK293 cells (AID 720680)
[11] = qHTS assay to test for compound auto fluorescence at 460 nm (blue) in HEK293 cell free culture (AID 720681)
In short: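 Compounds were added to cell-free DMEM with 10% FBS and fluorescence read directly. The blue channel used 405 nm excitation and 460 nm emission, with triamterene as the reference fluorophore.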

[12] = qHTS assay to test for compound auto fluorescence at 535 nm (green) in HEK293 cell free culture (AID 720682)
In short: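 Each library compound, or DMSO control, is added by pintool to medium alone, comprising DMEM and 10% FBS. Emission at 535 nm following 485 nm excitation is quantified against fluorescein.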

[13] = qHTS assay to test for compound auto fluorescence at 590 nm (red) in HEK293 cell free culture (AID 720683)
In short: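 Cell-free wells of DMEM with 10% FBS received compound, and intrinsic fluorescence was read at excitation/emission 540/590 nm. Values expressed as equivalence to Rose Bengal sodium.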

[14] = qHTS assay to test for compound auto fluorescence at 590 nm (red) in HepG2 cell free culture (AID 720684)
In short: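 Compound was pinned into wells holding MEM with 10% FBS and no cells, and red fluorescence was read at Ex/Em 540/590 nm. Signal is expressed as auto fluorescence equivalency relative to Rose Bengal sodium.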

[15] = qHTS assay to test for compound auto fluorescence at 460 nm (blue) in HepG2 cell free culture (AID 720685)
In short: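 Compound (23 nL) or DMSO pinned into cell-free MEM with 10% FBS; blue fluorescence read at 405/460 nm excitation/emission, expressed as auto-fluorescence equivalency to triamterene.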

[16] = qHTS assay to test for compound auto fluorescence at 535 nm (green) in HepG2 cell free culture (AID 720686)
[17] = qHTS assay to test for compound auto fluorescence at 460 nm (blue) in HepG2 cells (AID 720687)
In short: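 HepG2 cells in MEM with 10% FBS, attached overnight at 37 C, were exposed to compound or DMSO for 1 hr at 37 C, 5% CO2. Blue fluorescence was read at 405/460 nm, with triamterene as reference fluorophore.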

[18] = qHTS assay for small molecule disruptors of the mitochondrial membrane potential (AID 720635)
In short: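 HepG2 cells exposed to compound 1 hr at 37C, then Mito-MPS dye 30 min. Ratio read of aggregate (540/590 nm) versus monomer (490/535 nm) fluorescence.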

[19] = molecular target: Glucocorticoid receptor (Homo sapiens) (UniProt P04150); experiment: qHTS assay to identify small molecule agonists of the glucocorticoid receptor (GR) signaling pathway (AID 720691; active means well fitted activation curve with a large enough effect in the signal ratio in the repeat runs, not every such curve was filed as active; the % refers to the signal ratio)
Sequence of Glucocorticoid receptor (Homo sapiens) (P04150 whole entry, looked up): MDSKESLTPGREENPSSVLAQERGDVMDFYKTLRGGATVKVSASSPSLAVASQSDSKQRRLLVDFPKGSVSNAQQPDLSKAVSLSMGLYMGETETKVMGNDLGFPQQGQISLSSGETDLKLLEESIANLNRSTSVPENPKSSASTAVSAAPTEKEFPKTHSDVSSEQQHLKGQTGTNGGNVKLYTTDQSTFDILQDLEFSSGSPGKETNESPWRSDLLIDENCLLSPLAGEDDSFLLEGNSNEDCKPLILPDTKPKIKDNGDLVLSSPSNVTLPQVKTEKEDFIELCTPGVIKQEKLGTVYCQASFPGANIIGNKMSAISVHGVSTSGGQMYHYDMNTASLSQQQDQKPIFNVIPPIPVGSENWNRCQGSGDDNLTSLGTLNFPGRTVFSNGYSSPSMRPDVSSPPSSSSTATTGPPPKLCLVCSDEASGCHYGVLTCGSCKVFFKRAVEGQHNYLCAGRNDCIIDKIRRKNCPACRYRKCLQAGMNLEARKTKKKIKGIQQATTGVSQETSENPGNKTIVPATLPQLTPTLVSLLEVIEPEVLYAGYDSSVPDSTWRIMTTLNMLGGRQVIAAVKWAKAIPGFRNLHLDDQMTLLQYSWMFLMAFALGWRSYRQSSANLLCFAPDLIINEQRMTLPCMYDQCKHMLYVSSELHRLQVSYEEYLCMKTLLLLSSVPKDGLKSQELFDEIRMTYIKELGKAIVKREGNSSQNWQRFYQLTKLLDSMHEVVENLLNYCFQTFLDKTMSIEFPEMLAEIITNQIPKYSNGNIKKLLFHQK
In short: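 qHTS in GR-bla HeLa cells: 4 h settling at 37 C/5% CO2, 18 h compound incubation at 37 C, 2 h LiveBLAzer B/G FRET substrate at room temperature, fluorescence intensity measured.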

[20] = molecular target: Glucocorticoid receptor (Homo sapiens) (UniProt P04150); experiment: qHTS assay to identify small molecule antagonists of the glucocorticoid receptor (GR) signaling pathway (AID 720692; active means well fitted inhibition curve with a large enough effect in the signal ratio in the repeat runs, not every such curve was filed as active; the % refers to the signal ratio)
In short: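 Inhibition of glucocorticoid signalling is measured in HeLa cells with a GRE-controlled beta-lactamase reporter; cells are co-treated with compound and 5 nM dexamethasone (final) for 18 h before FRET substrate readout.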
On the % scale 0 is the no-effect control and ±100 the full control effect.

CCSCc1ccccc1OC(=O)NC
inactive: Potency [1] | Potency [2] | Potency [3] | Potency [4] | Potency [5] | outcome [6] | outcome [7] | outcome [8] | outcome [9] | outcome [10] | outcome [11] | outcome [12] | outcome [13] | outcome [14] | outcome [15] | outcome [16] | outcome [17]

CC(C)(C)NCC(O)c1cc(Cl)c(N)c(C(F)(F)F)c1 (stereo not drawn)
inactive: Potency [1] | Potency [2] | Potency [3] | Potency [4] | Potency [5] | Potency [18] | outcome [6] | outcome [7] | outcome [9] | outcome [10] | outcome [12] | outcome [13] | outcome [14] | outcome [15] | outcome [16] | outcome [17] | Potency [19] | Potency [20]

CCCCC#N
inactive: Potency [1] | Potency [2] | Potency [3] | Potency [4] | Potency [5] | Potency [18] | outcome [6] | outcome [7] | outcome [8] | outcome [9] | outcome [10] | outcome [11] | outcome [12] | outcome [13] | outcome [14] | outcome [15] | outcome [16] | outcome [17]

CCCC[N+]1(C)[C@@H]2CC(OC(=O)[C@H](CO)c3ccccc3)C[C@H]1[C@@H]1O[C@@H]12 (stereo partly drawn)
inactive: Potency [1] | Potency [2] | Potency [3] | Potency [4] | Potency [5] | outcome [6] | outcome [7] | outcome [8] | outcome [9] | outcome [10] | outcome [11] | outcome [12] | outcome [13] | outcome [14] | outcome [15] | outcome [16] | outcome [17] | Potency [19] | Potency [20]

CNC(=O)Oc1cccc(N=CN(C)C)c1
inactive: Potency [1] | Potency [2] | Potency [3] | Potency [4] | Potency [5] | Potency [18] | outcome [6] | outcome [7] | outcome [8] | outcome [9] | outcome [11] | outcome [12] | outcome [13] | outcome [14] | outcome [15] | outcome [16] | outcome [17]

O=C(O)c1cc(I)cc(I)c1I
inactive: Potency [1] | Potency [2] | Potency [3] | Potency [4] | Potency [5] | Potency [18] | outcome [6] | outcome [7] | outcome [9] | outcome [11] | outcome [12] | outcome [13] | outcome [14] | outcome [15] | outcome [16] | outcome [17] | Potency [19] | Potency [20]

C[N+](C)(C)CC1CO1 (stereo not drawn)
inactive: Potency [1] | Potency [2] | Potency [3] | Potency [4] | Potency [5] | Potency [18] | outcome [6] | outcome [7] | outcome [9] | outcome [10] | outcome [11] | outcome [12] | outcome [13] | outcome [14] | outcome [15] | outcome [16] | outcome [17]

CCOC(=O)c1cncn1C(C)c1ccccc1 (stereo not drawn)
inactive: Potency [1] | Potency [2] | Potency [3] | Potency [4] | Potency [5] | fluorescence, relative to Rose Bengal [6] -0.315% [at 18.6 µM] | fluorescence, % of fluorescein control [7] 0.021% [at 18.6 µM] | fluorescence, % of triamterene [8] -0.152% [at 18.6 µM] | fluorescence, % of fluorescent control [9] 0.134% [at 18.6 µM] | fluorescence, % of fluorescein [10] -0.183% [at 18.6 µM] | fluorescence, % of fluorescent control [11] -0.0565% [at 18.6 µM] | activity change [12] -0.219% [at 18.6 µM] | fluorescence, % of fluorescent control [13] 0.175% [at 18.6 µM] | fluorescence, % of Rose Bengal [14] 0.117% [at 18.6 µM] | fluorescence, % of fluorescent control [15] -0.0673% [at 18.6 µM] | fluorescence, % of fluorescein control [16] 0.0291% [at 18.6 µM] | fluorescence, % of fluorescent control [17] 0.278% [at 18.6 µM]

Cc1nnc(-c2ccccc2)c(=O)n1N
inactive: Potency [1] | Potency [2] | Potency [3] | Potency [4] | Potency [5] | Potency [18] | outcome [6] | outcome [7] | outcome [8] | outcome [9] | outcome [10] | outcome [11] | outcome [12] | outcome [13] | outcome [14] | outcome [15] | outcome [16] | outcome [17] | Potency [19] | Potency [20]

C1CS1
inactive: Potency [1] | Potency [2] | Potency [3] | Potency [4] | Potency [5] | outcome [6] | outcome [7] | outcome [8] | outcome [9] | outcome [10] | outcome [11] | outcome [12] | outcome [13] | outcome [14] | outcome [15] | outcome [16] | outcome [17]

CC(C)C1(C)N=C(c2ncccc2C(=O)O)NC1=O (stereo not drawn)
inactive: Potency [1] | Potency [2] | Potency [3] | Potency [4] | Potency [5] | outcome [6] | outcome [7] | outcome [8] | outcome [9] | outcome [10] | outcome [11] | outcome [12] | outcome [13] | outcome [14] | outcome [15] | outcome [16] | outcome [17] | Potency [19] | Potency [20]

CCCN(CCC)C(=O)Cc1c(-c2ccc(Cl)cc2)nc2ccc(Cl)cn12
inactive: Potency [1] | Potency [2] | Potency [3] | Potency [4] | Potency [5] | outcome [6] | outcome [7] | outcome [8] | outcome [9] | outcome [10] | outcome [11] | outcome [12] | outcome [13] | outcome [14] | outcome [15] | outcome [16] | outcome [17]

CC(Cl)C(=O)O (stereo not drawn)
inactive: Potency [1] | Potency [2] | Potency [3] | Potency [4] | Potency [5] | outcome [6] | outcome [7] | outcome [8] | outcome [9] | outcome [10] | outcome [11] | outcome [12] | outcome [13] | outcome [14] | outcome [15] | outcome [16] | outcome [17]

CCCC[N+](CCCC)(CCCC)CCCC
inactive: Potency [1] | Potency [2] | Potency [3] | Potency [4] | Potency [5] | outcome [6] | outcome [7] | outcome [8] | outcome [9] | outcome [10] | outcome [11] | outcome [12] | outcome [13] | outcome [14] | outcome [15] | outcome [16] | outcome [17]
